What was measured:
Type in all cases: functional
[1] = system: Plasmodium falciparum; test: GSK_TCMDC: Inhibition of Plasmodium falciparum 3D7 in whole red blood cells, using parasite LDH activity as an index of growth. Test compounds present at 2uM
[2] = system: Plasmodium falciparum; test: GSK_TCMDC: Inhibition of Plasmodium falciparum Dd2 in whole red blood cells, using parasite LDH activity as an index of growth. Test compounds present at 2uM
[3] = system: HepG2; test: GSK_TCMDC: Percent inhibition of human HepG2 cell line. Test compounds present at 10uM.

Row | SMILES | Inhibition [1] [%] | Inhibition [2] [%] | Inhibition [3] [%]
1 | Cc1ccc(C(=O)Cn2nc(-c3ccc(C)c(S(=O)(=O)N4CCCCC4)c3)ccc2=O)cc1 | 99 | 76 | 6
2 | CC(C(=O)N1CCCC1)N1CCN(C(c2ccccc2)c2ccccc2)CC1 (stereo not drawn) | 82 | 56 | 0
3 | COc1cccc(OC)c1CN1CCC(N(C)CCCCCCCCN2CCC(OC(=O)Nc3ccccc3-c3ccccc3)CC2)CC1 | 99 | 100 | 100
4 | COc1ccc(CN2CCC(N3CC(c4ccccc4)(c4ccccc4)OCC3=O)C2)c(O)c1.O=C(O)C(F)(F)F (stereo not drawn) | 96 | 27 | 10
5 | CN(C1CCC(NC(=O)/C=C/c2ccccc2)CC1)C1CC2(CCN(C(=O)OC(C)(C)C)CC2)c2ccccc21 (stereo not drawn) | 95 | 95 | 16
6 | O=C(Nc1ccc(N2CCN(Cc3ccccc3Cl)CC2)cc1)c1ccc([N+](=O)[O-])o1 | 91 | 67 | 100
7 | CC(=NNC(=N)N)c1ccc2ccc3ccccc3c2c1.Cl | 97 | 23 | 14
8 | COCCCn1c(=N)c(C(=O)NCCc2ccc(OC)cc2)cc2c(=O)n3cccc(C)c3nc21 | 95 | 33 | 18
9 | COc1ccc(Cl)cc1N1CCN(CCCNC(=O)c2ccc(-c3nc4cc(Cl)c(F)cc4[nH]3)cc2)CC1 | 100 | 98 | 3
10 | Cl.O=c1cc(NCCCNCc2sc(Br)nc2Br)[nH]c2ccccc12 | 92 | 44 | 1
11 | CC(=O)Nc1cccc(Nc2nccc(-c3c(-c4cccc(NC(=O)c5c(F)cccc5F)c4)nn4ncccc34)n2)c1 | 96 | 51 | 83
12 | COc1cc(NC(=O)N2CCc3ccc(OCCC4CCCN4C)cc32)cc(C(F)(F)F)c1.O=C(O)C(F)(F)F (stereo not drawn) | 100 | 42 | 5
13 | CN1CCC(C(=O)N(Cc2ccc(-c3ccc(CNCCc4ccccc4)cn3)cc2)C2CCN(Cc3ccccc3)CC2)CC1.O=C(O)C(F)(F)F | 100 | 99 | 24
14 | CCCOc1cc(O)c(-c2[nH]nc(C)c2Oc2ccccc2)cc1CC | 91 | 46 | 0
15 | COc1ccc(CNCc2ccc(-c3cccc(-c4nc5ccccc5[nH]4)c3)cc2)cc1.O=C(O)C(F)(F)F | 100 | 85 | 57
16 | CC(O)C1CCCCN1C(=O)c1cccc(-c2ccc(-c3nc4ccccc4[nH]3)s2)c1 (stereo not drawn) | 100 | 23 | 24
17 | CCN(CC)CCN(Cc1ccc(-c2ccc(C(F)(F)F)cc2)cc1)C(=O)Cn1c(CCc2cccc(F)c2F)cc(=O)c2c1CCCC2.O=C(O)C(O)C(O)C(=O)O | 100 | 95 | 93
18 | COc1ccc(S(=O)(=O)N(CC(=O)NN=C(C)c2cccs2)c2cc(C)cc(C)c2)cc1OC | 97 | 43 | 12
19 | O=C(Nc1cccc(CN2CCCN(Cc3ccccc3)CC2)c1)c1ccc(Cl)c(Cl)c1.O=C(O)C(F)(F)F | 95 | 16 | 23
20 | COc1ccc2nccc([C@@H](O)CN3CCC(NCc4ccc5c(c4)oc(=S)n5C)CC3)c2c1.O=C(O)/C=C/C(=O)O | 100 | 68 | 14
21 | Br.c1cc(C2=NC3CCCCC3N2)ccc1OCCCOc1ccc(C2=NC3CCCCC3N2)cc1 (stereo not drawn) | 99 | 64 | 0

Row | SMILES | Inhibition [1] [%] | Inhibition [2] [%] | Inhibition [3] [%]
22 | COCc1ccc(CN2CCC(C(=O)Nc3ccc(-c4nc5ccccc5[nH]4)cc3)CC2)o1 | 97 | 13 | 13
23 | Cn1cnc(CCNC(=O)c2cccc(-c3cccc(-c4nc5cc(C(F)(F)F)ccc5[nH]4)c3)c2)c1 | 100 | 45 | 37
24 | COc1ccc(N2CCN(CCCCNC(=O)c3ccc(NC(=O)c4ccc(Cl)cc4)cc3)CC2)c(C)c1 | 100 | 51 | 42
25 | CCc1nc(N)nc(N)c1-c1ccc(C(C)C)cc1 | 92 | 0 | 3
26 | COc1ccc2nc(N(CCCn3ccnc3)C(=O)C=Cc3cccs3)sc2c1.Cl | 92 | 26 | 8
27 | O=[N+]([O-])c1c(O)nc2c(c1O)CCC2 | 97 | 1 | 9
28 | COc1ccc(-c2nc3cccnc3n2CC(=O)Nc2c(C)cc(C)cc2C)c(OC)c1 | 91 | 21 | 77
29 | Nc1ncnc2c1ncn2C(CO)Cc1ccc(O)cc1 (stereo not drawn) | 93 | 0 | 0
30 | Cc1cc(-c2ccc3c(c2)CCN(CCC2CCC(NC(=O)/C=C/c4ccc(F)cc4)CC2)CC3)on1.Cl (stereo not drawn) | 98 | 47 | 29
31 | N#Cc1cc(C(=O)Nc2ccccc2)c(N)nc1SCC(=O)NC(c1ccccc1)c1cccs1 (stereo not drawn) | 98 | 100 | 34
32 | Cc1cccc2nc(-c3ccc(-c4cccc(NC(=O)c5cnccc5C(F)(F)F)c4)cc3)[nH]c12 | 84 | 13 | 25
33 | Cc1cc(=O)[nH]c(-n2nc(C)cc2NC(=O)C2(c3ccc(Cl)cc3)CCCC2)n1 | 96 | 97 | 30
34 | CCCC(C)Nc1nc(C)cc(NCCC(=O)Nc2ccc(OC)cc2)n1.O=C(O)C(F)(F)F (stereo not drawn) | 97 | 2 | 12
35 | COc1ccc2c(CCNc3nc(SC)ncc3C(=O)NCCc3ccc(F)cc3)c[nH]c2c1.O=C(O)C(F)(F)F | 91 | 49 | 3
36 | C#CCOc1ccccc1CN1CCC(N2CCc3cc(NC(=O)c4cc(C)on4)ccc32)C1 (stereo not drawn) | 95 | 94 | 16
37 | COc1ccc(-c2cnc3ccc(NC4CCC(O)CC4)nn23)cn1 (stereo not drawn) | 98 | 73 | 54
38 | CCNc1cc(C(=O)N[C@@H](Cc2ccccc2)[C@H](O)CNCCc2ccccc2)cc(N2CCCC2=O)c1.O=C(O)C(F)(F)F | 92 | 46 | 0
39 | CCCCCCN1CCCN(Cc2ccc(C(=O)Nc3ccc(C)c(F)c3)cc2)CC1.O=C(O)C(F)(F)F | 92 | 58 | 47
40 | COc1ccc(O)c(-c2sc(N=C(N)N)nc2-c2ccccc2)c1 | 100 | 96 | 2
41 | COc1ccc(Nc2nccc(N3CCC(NC(=O)Nc4ccc5c(c4)OCO5)C3)n2)cc1 (stereo not drawn) | 98 | 57 | 27
42 | Cl.NOCCCCOc1ccc(Cl)cc1 | 98 | 0 | 2

Row | SMILES | Inhibition [1] [%] | Inhibition [2] [%] | Inhibition [3] [%]
43 | CC(C)c1ccc(CN2CCCCC(NC(=O)c3cc(-c4cccc(F)c4)cs3)C2)cc1.O=C(O)C(F)(F)F (stereo not drawn) | 94 | 13 | 6
44 | CC(C)c1ccc(NC(=O)c2ccc(C(=O)NC3CCN(Cc4ccsc4)C3)cc2)cc1.O=C(O)C(F)(F)F (stereo not drawn) | 82 | 28 | 17
45 | O=C(Cc1cccc2ccccc12)NC1CCN(c2ccnc3cc(Cl)ccc23)C1.O=C(O)C(F)(F)F (stereo not drawn) | 82 | 97 | 13
46 | COc1ccc2nccc([C@@H](O)CN3CCC(NC(=O)c4[nH]c5ccccc5c4-c4ccccc4)CC3)c2c1 | 96 | 68 | 18
47 | CCN(CC)CCN(Cc1ccc(-c2ccc(C(F)(F)F)cc2)cc1)C(=O)Cn1c(/C=C/c2ccco2)nc(=O)c2ccccc21.O=C(O)C(O)C(O)C(=O)O | 94 | 86 | 28
48 | Cc1sc(C)c(CNCCCNc2cc(=O)c3ccccc3[nH]2)c1Br.Cl | 93 | 15 | 0
49 | Clc1cc(Nc2ccnc3ccc(Br)cc23)ccc1Oc1ccc2ccccc2c1Cl | 100 | 93 | 5
50 | Cc1cc(N)ncc1-c1ccc(NC(=O)Nc2cc(C(F)(F)F)ccc2F)cc1.O=C(O)C(F)(F)F | 100 | 23 | 15
51 | Fc1cccc2sc(Nc3nc(-c4ccccn4)cs3)nc12 | 95 | 97 | 30
52 | Cl.N=c1c2c(n(Cc3ccccc3)c3c1CCC3)CCCC2 | 86 | 39 | 4
53 | CCCN(CCC)C(C)CCC(C)Nc1c2ccc(Cl)cc2nc2ccc(OC)cc12.Cl (stereo not drawn) | 100 | 99 | 41
54 | CN1CCN(c2ccc(Nc3ncc(C#N)c(Nc4ccccc4C(N)=O)n3)cc2)CC1.Cl | 92 | 93 | 43
55 | Cc1c(-c2ccc(C(=O)NC3CC(C)(C)NC(C)(C)C3)cc2)[nH]c2cc(Cl)c(Cl)cc12 | 98 | 68 | 34
56 | O=C(O)C(F)(F)F.c1cc(CNC2CCCC2)cc(-c2ccc(CNc3ccc4ncccc4c3)cc2)c1 | 98 | 24 | 32
57 | CCc1ccc2c(c1O)CCN(C)C2Cc1ccccc1Cl.Cl (stereo not drawn) | 99 | 99 | 13
58 | CC(=O)N(C)c1ccc(C(=O)Nc2cccc(-c3cccc(-c4nc5cc(C(F)(F)F)ccc5[nH]4)c3)c2)cc1 | 96 | 29 | 31
59 | Cc1cc(N2CCCCC2)nc2ccc(NC(=O)c3cc(=O)c4ccccc4o3)cc12 | 98 | 19 | 15
60 | CCN1CCc2c1cc(C(=O)N[C@@H](Cc1ccccc1)[C@H](O)CNC(C)(C)c1cccc(C(F)(F)F)c1)cc2N1CCCCS1(=O)=O | 100 | 99 | 6
61 | O=C(/C=C/c1ccc(Cl)c(Cl)c1)NCCCCCN1CCC(NC(=O)Nc2ccccc2F)CC1 | 95 | 25 | 14
